Reference: PubChem BioAssay AID1159614 (National Center for Advancing Translational Sciences (NCATS), 2016)
The campaign covered roughly 45,000 compounds. About 65 (0.1%) were called active. What follows is part of a selection rich in actives, with near analogues and random picks from the rest. Unmarked numbers belong to inactive results. Calls come from the whole dose curve; as a rule, active = well fitted activation curve with a large enough effect; inconclusive = small, poorly fitted or top-dose-only effect; inactive = no such curve, though single readings can be large or run the other way.

Biological target: Galactocerebrosidase (Homo sapiens) (UniProt P54803)
Assay: A Novel Cell-Based Assay to Identify Small Molecules for B -Galactocerebrosidase; note: 0% is about no effect; nearly all actives have a fitted effect of over 65% in size
Conditions: 145M-Twi-hGALC-G270D cells (Twitcher mouse brain line with human GALC G270D), HMU-beta-Gal fluorescence, 48 h; series mostly up to 57.5 µM; activation: at the top concentration
Description: Lysosomal storage diseases (LSDs) are caused by genetic mutations in genes encoding proteins important for normal lysosomal function. Globoid cell leukodystrophy (GLD), mostly known as Krabbe disease, is a prototype of the neurological LSDs caused by deficiency of beta-galactocerebrosidase (GALC). In brain specimens of GLD patients, psychosine levels are substantially elevated. At elevated concentrations, psychosine becomes cytotoxic to neuronal cells, particularly to oligodendrocytes (OLG), neural cells responsible for myelin formation. Therefore, the biochemical disturbances in GLD are manifested by different degrees of brain demyelination resulting in a broad spectrum of neurological manifestations. Most of the FDA-approved therapies are based on enzyme replacement therapeutic (ERT) agents, which treat non-neurological symptoms of Gaucher disease, Fabry disease, few mucopolysaccharidoses and Pompe disease. Unfortunately, in GLD, a primarily neurological LSD, ERT agents, as large molecular weight molecules unable to cross the blood-brain barrier, which makes this an inefficacious therapeutic approach. In GLD, increasing the residual GALC activity just above the critical threshold (~10% of wild type enzymatic activity), the cytotoxic levels of psychosine will be reduced, avoiding the OLGs apoptosis and the subsequent demyelination process. This will translate in disease stabilization and amelioration of GLD patient symptoms.
A cell-based assay in 1,536-well plate format was developed to implement a quantitative high-throughput screening (qHTS) assay using GLD-disease relevant cells to identify small molecules that produce enhancements of the residual enzymatic activity levels of mutants GALC found and prevalent in GLD patients. Compounds that are active may therefore have some therapeutic application for GLD. After the treatment of live cells for a determined period, using a fluorescent GALC specific substrate, the mutant residual GALC activity is measured. This cell-based qTHS assay was used to screen part of the MLPCN library for small molecule able to increase the mutant GALC enzymatic activity. In this assay, increased fluorescent signal corresponds to enhanced levels of mutant GALC residual enzymatic activity. Activation is the desired outcome for this assay.
NIH Chemical Genomics Center [NCGC]
NIH Molecular Libraries Probe Centers Network [MLPCN]
Assay Submitter (PI): Gustavo Maegawa MD,PhD, University of Florida, Gainesville, FL
2)#Two cell lines were established for the assay: 145M-Twi-hGALC-G270D (brain-derived Twitcher cell line stably expressing human GALC-G270D) and 145M-Twi-hGALC-WT (same 145M-Twi stably expressing human GALC wild type). The Twitcher is the murine C57B/6 model for GLD with naturally occurring homozygous nonsense GALC mutation. The 145M-Twi cell line was established at Maegawa lab (Ribbens J et al 2014).
a.#Media: DMEM/F12 (1:1) with 10% fetal bovine-serum (FBS) with penicillin/streptomycin (PS-1X - 100 I.U./mL of penicillin+100 ug/mL of streptomycin).
b.#The 6-Hexadecanoylamino-4-methylumbelliferyl-b-D-galactoside (HMU-B-gal) substrate was prepared as per Wiederschain et al 1992. Using 20-mL borosilicate tubes, 2.20 mg of HMU-b-Gal was added in each tube to prepare substrate-film with a final air-nitrogen stream evaporation to remove all diluent solvents.
c.#The HMUb-Gal substrate buffer consists of 0.2 M Na2HPO4 (sodium phosphate dibasic)/ 0.1 M Citric Acid with the pH adjusted to 5.2 using HCl. Sodium Azide at 0.02% and Sodium Taurocholate (NaTC) at 1 mg/mL were added to this substrate buffer.
d.#The HMU-b-Gal stopping buffer consist of 0.5 M NaHCO3 (sodium bicarbonate) /0.5 M Na2CO3 (sodium carbonate). […] Triton X-100 at 0.25% was added.
4)#Preparation of HMU-b-Gal substrate tubes
Adding 18.6 mL of the HMUb-Gal substrate buffer to each 20-mL tube (2.20 mg of HMU-b-Gal) will reach a concentration of 0.2 mM. Vortex well the tube until the solution is fully homogenized (clear cloudy solution). […]

Galactocerebrosidase (Homo sapiens), sequence (P54803 whole entry G286D): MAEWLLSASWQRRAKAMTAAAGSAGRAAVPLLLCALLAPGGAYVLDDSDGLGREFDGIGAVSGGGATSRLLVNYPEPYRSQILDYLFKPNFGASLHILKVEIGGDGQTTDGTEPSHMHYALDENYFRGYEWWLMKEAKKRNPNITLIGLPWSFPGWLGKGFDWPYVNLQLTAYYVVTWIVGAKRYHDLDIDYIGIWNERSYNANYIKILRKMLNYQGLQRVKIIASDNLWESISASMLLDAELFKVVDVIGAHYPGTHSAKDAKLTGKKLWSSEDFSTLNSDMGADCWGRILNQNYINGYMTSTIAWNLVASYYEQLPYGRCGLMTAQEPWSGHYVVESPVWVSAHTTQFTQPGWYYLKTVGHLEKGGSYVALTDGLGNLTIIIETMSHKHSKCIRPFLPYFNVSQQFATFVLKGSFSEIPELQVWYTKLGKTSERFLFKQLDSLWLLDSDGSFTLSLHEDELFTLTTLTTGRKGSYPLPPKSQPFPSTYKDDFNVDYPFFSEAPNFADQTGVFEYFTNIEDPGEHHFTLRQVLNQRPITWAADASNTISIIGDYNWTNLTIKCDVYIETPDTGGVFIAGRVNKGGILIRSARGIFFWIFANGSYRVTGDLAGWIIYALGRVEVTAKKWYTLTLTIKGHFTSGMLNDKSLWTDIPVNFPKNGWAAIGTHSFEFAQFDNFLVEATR

Compound	activation
CCCCOCCOC(=O)c1cccnc1	-11.9%
COC(=O)c1cc(NC(=O)CCc2c(C)nc3c4c(C)cc(C)nc4nn3c2C)cc(C(=O)OC)c1	-13.4%
Cc1cccc(NC(=O)Cn2c(=O)n(CCC(C)C)c(=O)c3cccnc32)c1	-14%
O=C(NC1CC(=O)N(c2ccccc2)C1)c1ccco1 (stereo not drawn)	-16.5%
Cc1noc2ncnc(NCc3ccccc3Cl)c12	-36.2%
O=C(CCS(=O)(=O)c1ccc2c(c1)NC(=O)CO2)Nc1cccc(C(F)(F)F)c1	-4.39%
NC(=O)C1CCN(C(=O)c2cccc(NC(=O)c3nsc4ccccc34)c2)CC1	-9.51%
COc1cccc(NC(=O)c2ccc3nc(CCc4ccccc4)oc3c2)c1	-18.4%
CCc1ccc(NC(=O)c2sc3nc4c(cc3c2N)CN(CC)CC4)cc1	-6.64%
COc1ccc(CNS(=O)(=O)c2ccc(-c3cnc(C4CC4)o3)cc2)cc1	-16.4%
CCOC(=O)c1cc2c(=O)n3ccccc3nc2n(CC2CCCO2)c1=NC(=O)c1ccccc1Br (stereo not drawn)	-16.4%
O=C(NCCc1ccccc1)C(=O)NCC(c1ccco1)S(=O)(=O)c1ccccc1 (stereo not drawn)	-6.34%
CCOc1ccc(N(C)S(=O)(=O)c2cc(-c3cnc(C)o3)ccc2OC)cc1	-2.93%
CC(=O)OC1=C(C(C)=O)N(Cc2ccccc2)S(=O)(=O)c2ccccc21	-7.78%
CCOc1ccc(N(CC)S(=O)(=O)N2CCCC(C(=O)Nc3ccc(C(C)=O)cc3)C2)cc1 (stereo not drawn)	-18%
CC(=O)N1c2ccccc2CC1C(=O)N1CCN(c2ccc(F)cc2)CC1 (stereo not drawn)	-14.3%
Cc1ccc(Cn2cc(CCC(=O)NCc3ccc(OC(C)C)cc3)c3ccccc32)cc1	-8.74%
Oc1c(C(c2ccccc2Cl)N2CCOCC2)sc2nc(-c3ccco3)nn12 (stereo not drawn)	-10.8%
Cc1ccc(S(=O)(=O)c2c(Nc3cccc(Cl)c3)sc(C(=O)c3ccc4c(c3)OCO4)c2N)cc1	-7.44%
CCOc1ccc(NC(=O)c2cn(C3CCCCC3)c(=O)c3c2c2ccccc2n3C)cc1	-23.7%
Brc1cccc(-c2nnn3c2nc(NC2CCCCC2)c2ccccc23)c1	-7.7%
O=C(CCCCn1c(=O)c2ccccc2n(CC(=O)Nc2cccc(C(F)(F)F)c2)c1=O)NCc1ccc2c(c1)OCO2	-1.08%

Compound	activation
CCc1ccc(NC(=O)CCS(=O)(=O)c2cc3c(cc2Cl)NC(=O)CO3)cc1	2.42%
COc1ccc(-c2c(C)c3ccc(O)c(CN4CCN(C)CC4)c3oc2=O)cc1OC	-9.31%
CCN(CC)c1ccc(NC(=O)Cn2nc3c(cc2=O)CCCC3)c(C)c1	-1.81%
O=C(Nc1ccccc1Br)c1cc(CN2CCCC2)on1	8.06%
Cc1cccc(CSc2nc3ccncc3n2CC(=O)N(C)C2CCCCC2)c1	-18.8%
CCCCN1C(=O)c2[nH]nc(-c3ccccc3O)c2C1c1cccc(OCc2ccccc2)c1 (stereo not drawn)	-9.56%
CCN(CCCNC(=O)CSc1cc(=O)n(C)c2cc(Cl)ccc12)c1cccc(C)c1	-33%
COc1ccc(C)cc1NC(=O)CCc1c(C)nn(-c2ccc(N3CCOCC3)nn2)c1C	-3.44%
Cc1ccc(Cl)cc1N1CCN(C(=O)c2cnc3c(-c4ccc(F)cc4)c(C)nn3c2C)CC1	-9.19%
Cc1ccc2nc(COc3cccc(NC(=O)c4ccccc4Cl)c3)cc(=O)n2c1	-12.6%
CCc1nnc(SCC(=O)Nc2cc(OC)ccc2OC)nc1CC	-10.7%
Cc1ccc(CCNC(=O)C2CCN(c3nnc(-n4cccc4CNc4ccc(C)cc4)s3)CC2)cc1	6.11%
CCOC(=O)c1c(C)[nH]c(C)c1S(=O)(=O)NCC(=O)NCc1cccc(C)c1	-12.1%
O=C(NCc1ccccc1)c1cccc(NC(=O)N2CCSc3ncccc32)c1	-9.3%
COc1cc(Cl)c(NC(=O)CC(C)S(=O)(=O)c2cc3c(cc2C)NC(=O)CO3)c(OC)c1 (stereo not drawn)	-5.69%
CCCCCn1c(=O)[nH]c2cc(C(=O)NCCN(C)CCCC)ccc2c1=O	-11.4%
Cc1ccccc1OCc1nc2c3cnn(-c4ccccc4F)c3ncn2n1	-6.17%
CCOc1ccc(OCC)c(NC(=O)c2cc(C)nc3c2c(C)nn3-c2cccc(Cl)c2C)c1	-12.6%
COc1ccc(NC(=O)CSc2nccn2Cc2ccc3c(c2)OCO3)cc1	-12.6%
COc1ccc(S(=O)(=O)NCc2cccn2Cc2cccc(C)c2)cc1Cl	-40.9%
COc1ccc(CNC(=O)c2ccc(NC(=O)N3CC4CCCN4c4ccccc43)cc2)cc1 (stereo not drawn)	-12.2%
